Test results taken from ChEMBL document CHEMBL4513216, “Probing the Open Global Health Chemical Diversity Library for Multistage-Active Starting Points for Next-Generation Antimalarials” (ACS Infect Dis, 2020).
Among all 69,000 compounds or so, about 8,600 (12%) showed an effect of 50% or more. This excerpt belongs to a sample that is enriched for strong results.

Each molecule was assayed on Plasmodium berghei (assay: Screen against P. berghei liver stage (PbLuc), transformed with Luciferase, at 10uM). Settings: tested at 10 uM.
Format: functional, HepG2
Work on `Cc1ncccc1-c1cc2cccnc2n1CCCNC(=O)C(C)(C)C` yielded an INHIBITION of 27.6%. `Cc1ccc(CN2CCCn3nnc(COCC4CC4)c3C2)s1` showed an INHIBITION of 23.3%. With `O=C(c1cc(F)ccc1Br)N1CCN(C(=O)C2CC2)CC1` the INHIBITION was 12.9%. For `O=C1[C@@H]2CCN(Cc3ccoc3)C[C@@H]2OCCN1Cc1cccc(F)c1`, the INHIBITION was 70.7%. In the case of `COCCc1noc(CN(C)C(=O)c2cccc(N3CCCC3=O)c2)n1`, the INHIBITION is reported as 13.9%. `Cn1cc(-c2ccc(C3CCCCN3Cc3cccnc3)cn2)cn1` (stereo not drawn) was tested, and the INHIBITION was 9.05%. `CCN1CC(COC(C)(C)C)Oc2ccncc2S1(=O)=O` (stereo not drawn) was tested, and the INHIBITION was 13.1%. `CNS(=O)(=O)c1ccc(CN2CCN(Cc3ncccc3C)CC2)cc1` showed an INHIBITION of 49.1%. Work on `Cc1ccc(-n2ccnc2-c2cn(C3CCNCC3)nn2)c(Cl)c1` yielded an INHIBITION of 45.8%. `Cc1cccc(=O)n1CCCNc1nc(N(C)C)nc2c1CCNCC2` gave an INHIBITION of 7.93%. In the case of `Cc1cc(C)c(CNC(=O)N2CCOC(c3ccccc3)C2)c(=O)[nH]1` (stereo not drawn), the INHIBITION is reported as 31.9%. Molecule `CC1c2ncc(COc3cccnc3)n2CCN1Cc1cnn(C)c1` (stereo not drawn) has an INHIBITION of 34%. `COCCS(=O)(=O)NC(C)c1cccc(C)c1C` (stereo not drawn) showed an INHIBITION of 48.2%. For `Cc1ccccc1Cn1cnc2oc(C)c(C(=O)O)c2c1=O`, the INHIBITION was 0.348%. In the case of `CC(C)N(Cc1ccccn1)C(=O)CCC(=O)c1ccccc1`, the INHIBITION is reported as 34.1%. Work on `CCC(=O)c1ccc(Br)cc1NN1c2cc(Br)ccc2C(=O)C1(C)OC` (stereo not drawn) yielded an INHIBITION of 70.6%. With `CS(=O)(=O)NC(c1ccccc1)c1ccc2c(c1)CCCO2` (stereo not drawn) the INHIBITION was -9.98%. `OC[C@@H]1CCCN1c1ccc(-c2nc(CCc3ccccc3)no2)cn1` gave an INHIBITION of 43.9%. `C[C@H](O)c1cnn(-c2ccccc2)c1` was tested, and the INHIBITION was -13.1%. `CCn1c(C)cc(C(=O)N2CCC(NC(=O)c3ccc(C)o3)CC2)c1C` gave an INHIBITION of 74%. `CCN(CC)Cc1nc2c(o1)CN(S(=O)(=O)c1cccs1)C2` showed an INHIBITION of 57.5%. In the case of `Cn1c(C2CC2)nc2cc(NC(=O)C3CCOC3)ccc21` (stereo not drawn), the INHIBITION is reported as -5.69%. Work on `O=C1NCCN1C1CCN(Cc2nc(-c3ccsc3)no2)CC1` yielded an INHIBITION of 85.4%. Work on `O=C(c1ccc2[nH]ccc2c1)N1Cc2nc(CN3CCCC3)oc2C1` yielded an INHIBITION of 31.4%. `Cn1ncnc1-c1ccnc(NCCCc2ccncc2)n1` gave an INHIBITION of 94.3%. In the case of `CCc1cnc(NCCCOC2CCCC2)nc1`, the INHIBITION is reported as -27%. `CCCOCCN1CCN(c2ncnc3[nH]ccc23)CC1` showed an INHIBITION of -24%. `CSc1ccccc1C(=O)N1CCN(C)C2(CCC(=O)N(C)CC2)C1` (stereo not drawn) showed an INHIBITION of 46.7%. For `CC(O)CN1CCC(CN(C)CCC(=O)NC2CCCCC2)CC1` (stereo not drawn), the INHIBITION was 19.7%. In the case of `CN1CCCC1c1cncc(C(=O)NCCN2CCCC2)n1` (stereo not drawn), the INHIBITION is reported as -40.1%. In the case of `O=C(NCC1CC1)C1CSCN1S(=O)(=O)c1cc(F)cc(F)c1` (stereo not drawn), the INHIBITION is reported as 27.7%. Work on `NCC(=O)N1CCC(c2cccc(Oc3ccccc3)n2)CC1` yielded an INHIBITION of 75.9%. `c1cc(-c2nnc([C@H]3CCN(C4CCOCC4)C3)o2)ccn1` gave an INHIBITION of 54%. `Cc1ccoc1C(=O)N1CCn2nnc(COc3cccnc3)c2C1` gave an INHIBITION of 17.1%. In the case of `Cc1nc(CN2CCc3ncnc(-c4ccc(F)cc4)c3CC2)cs1`, the INHIBITION is reported as 15.4%. `O=C(Cc1ccccc1)N1CCC2(CC1)CN(c1ncccn1)CCO2` was tested, and the INHIBITION was 50.9%. `CCN(Cc1cn(CC2CCNCC2)nn1)CC1CCCO1` (stereo not drawn) gave an INHIBITION of -16.3%. `O=C(CCCc1ccccc1)Nc1cnc(N2CCOCC2)nc1` gave an INHIBITION of -33.3%. With `Cc1cc(NC(=O)NCC2(O)CCCC2)ccn1` the INHIBITION was 32.3%. In the case of `CCc1nc(C2CCCN(c3ncc(Br)cn3)C2)no1` (stereo not drawn), the INHIBITION is reported as 31.7%. For `Cc1noc(C2CCC3(CCN(C(=O)c4ccn(C)n4)CC3)O2)n1` (stereo not drawn), the INHIBITION was -0.371%. `COCCN(C)C[C@@H]1CN(C(=O)c2ccc(C)cc2)C[C@@H]1CO` was tested, and the INHIBITION was -18.9%. `Cc1cnccc1-c1cc(NCCO)nc2[nH]ccc12` was tested, and the INHIBITION was 58%. In the case of `CSc1ccc(CNc2ccccc2CN2CCC(O)CC2)cc1`, the INHIBITION is reported as -23.1%. Work on `Cc1ccccc1OCCC(=O)N1CCC(c2nncn2C)CC1` yielded an INHIBITION of -4.94%. Molecule `CN(Cc1ccncc1)C1COC2(CCN(c3ncc(F)cn3)CC2)C1` (stereo not drawn) has an INHIBITION of 37.8%. Molecule `Cc1ccc2c(n1)N(Cc1cccnc1)CCN(C1CCOCC1)C2` has an INHIBITION of 64.9%. In the case of `Cn1cc(C2CCCN2C(=O)CCCOc2ccc(F)cc2)cn1` (stereo not drawn), the INHIBITION is reported as 0.914%. `OC[C@@H]1CCCN1c1nccc(-c2c[nH]nc2-c2ccncc2)n1` gave an INHIBITION of -15.2%. `CC(C)OCCOCc1cccc(NC(=O)NCc2cnn(C)c2)c1` showed an INHIBITION of 50.4%. `Cn1cc(C(=O)N2CCCC(Cc3cnccn3)C2)cn1` (stereo not drawn) gave an INHIBITION of -12.2%. Work on `Cc1cnn(CCNCc2ccccc2OCc2ccccn2)c1` yielded an INHIBITION of -15.5%. `CCn1c(C(=O)N2CCCN(CC(N)=O)CC2)cc2ccccc21` gave an INHIBITION of -27.8%. In the case of `O=C(CC1=CSC2=NCCN12)N1CCCC(CCc2cccc(F)c2)C1` (stereo not drawn), the INHIBITION is reported as 68.5%. In the case of `O=C(Nc1cccnc1)[C@H]1CO[C@H]2CCN(c3ncc(F)cn3)C[C@H]2C1`, the INHIBITION is reported as 25.4%. For `Cc1cnn(C2CCCN(C(=O)c3cc(-c4ccccc4C)n[nH]3)C2)c1` (stereo not drawn), the INHIBITION was 32%. `O=S(=O)(c1cccnc1)N1CCN(CC(O)c2cccs2)CC1` (stereo not drawn) was tested, and the INHIBITION was -7.28%. `Fc1ccc(OC2CCN(Cc3nnc(-c4ccco4)o3)CC2)cc1` was tested, and the INHIBITION was -53.1%. For `Cc1ccc(N2CCCC(NCCCS(C)(=O)=O)C2)nn1` (stereo not drawn), the INHIBITION was 14.9%. In the case of `Cc1ccc(S(=O)(=O)N2C[C@H]3C[C@H](NC(=O)C(C)C)[C@H]3C2)cc1`, the INHIBITION is reported as 19.6%. `O=c1[nH]c2cn(-c3ccc(Cl)cc3)c(=O)n2[nH]1` gave an INHIBITION of -20.6%. With `COc1ccc2nnc(CCCC(=O)NCCc3ccncc3)n2n1` the INHIBITION was 32.2%. Work on `Cc1cc(S(=O)(=O)Nc2onc(C)c2C)sc1C` yielded an INHIBITION of 87.5%. `Cn1cc(N2CCC3(CCN(C(=O)[C@H]4CCCO4)C3)C2=O)cn1` (stereo partly drawn) gave an INHIBITION of 12.7%. Work on `CN1CCCCC12Cc1ccccc1CN(C(=O)c1ccccc1)C2` (stereo not drawn) yielded an INHIBITION of 10.1%. Molecule `COc1cc(CNC(=O)N(Cc2ccc(F)cc2F)C2CC2)ccn1` has an INHIBITION of -15.5%. Work on `Cc1noc(C)c1CN1C[C@@H]2COC[C@@H](CC(=O)N3CCCCO3)[C@@H]2C1` yielded an INHIBITION of 41.6%. Work on `O=C1Nc2ccccc2CN(CC=Cc2ccccc2)C12CCNC2` (stereo not drawn) yielded an INHIBITION of 35.8%.
